Assay outcomes (PubChem)
Only some compounds are listed: those with a hit (about 19% of all), similar ones and a draw of the others.
TDP1 cell CPT: DT40-hTDP1 cell growth loss with CPT. chicken DT40 Tdp1-/-;hTDP1 cells + 20 nM CPT, ATP luminescence, 48 h. Potency, µM (highest dose often 46.2 µM), usual class: inhibitors. hit rate 12% among 420,000; further: nearly all actives have a fitted effect of over 55% in size
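Chicken DT40 Tdp1-/- cells stably complemented with human TDP1 were seeded at 400 cells/well in medium containing 20 nM camptothecin, exposed to pin-transferred compounds, and grown at 37 °C for at least 48 hr. Viability was read as ATP luminescence.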
HT1080 IDH1KD tx: kills HT-1080 cells with IDH1 knockdown; hit rate 2% among 360,000; HT-1080 IDH1 knockdown viability, ATP luminescence, 48 h; Potency, µM (series often up to 46.1 µM), hits mostly cytotoxic; AID 686971
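After a 2 h attachment period, IDH1KD HT-1080 cells took pin-transferred compound for 48 h at 37 °C; ATP-based luminescence after 10 min room-temperature reagent incubation reported viability.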
KB-V1 cytotox: KB-V1 MDR subline cytotoxicity; Potency, µM (highest dose often 46.1 µM), hits mostly cytotoxic; KB-V1 MDR cells viability, CellTiter-Glo, 72 h; hit rate 3.4% among 400,000; further: nearly all actives have a fitted effect of over 60% in size
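Cytotoxicity toward P-gp-expressing KB-V1 cells was determined as loss of CellTiter-Glo luminescence after 72 h at 37 degrees C. Compounds were tested in quantitative HTS format across a concentration range, with curves fitted to normalized data.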
KB-3-1 cytotox: kills parental KB-3-1 adenocarcinoma cells; KB-3-1 viability, CellTiter-Glo ATP luminescence, 72 h; Potency, µM (doses to about 46.1 µM), actives largely listed as cytotoxic; hit rate 1.4% among 400,000; AID 1347075; further: nearly all actives have a fitted effect of over 60% in size
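Cytotoxicity in the drug-sensitive parental line KB-3-1 was scored as loss of CellTiter-Glo luminescence following 72 h incubation with compound. Values come from curve fitting of normalized concentration-response data.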
DT40 TDP1 no CPT: qHTS for Inhibitors of human tyrosyl-DNA phosphodiesterase 1 (TDP1): qHTS in cells in absence of CPT; Potency, µM (highest dose often 46.2 µM), usual class: inhibitors; hit rate 15% among 420,000; DT40 Tdp1-/- hTDP1 cells, no CPT, ATP luminescence, 48 h; further: nearly all actives have a fitted effect of over 55% in size
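Growth kinetics read by CellTiter-Glo luminescence after ≥48 hr at 37 °C. Cells: DT40 Tdp1-/- stably carrying human TDP1, 400 per well, compound exposure in the absence of CPT (DMSO vehicle).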
HT1080NT lethal: kills 2HG-producing HT-1080-NT fibrosarcoma cells. Potency, µM (series often up to 46.1 µM), usual class: cytotoxic. AID 686970. HT-1080-NT fibrosarcoma viability, CellTiter-Glo ATP luminescence, 48 h. hit rate 1.6% among 360,000;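 further: NT is the 2HG producing partner of a matched IDH1 knockdown line; nearly all actives have a fitted effect of over 55% in size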
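Fibrosarcoma NT cells, 750 per well in 5% FBS RPMI, were exposed to compound for 48 hours. Viability: CellTiter-Glo luminescence.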
Numbers stand for hits; . = inactive; ? = inconclusive; / = not tested or not shown; [ ] = remark or other dose. The call rests on the fitted dose curve; in most records, active means well fitted curve in the direction sought with a large enough effect; inconclusive means small, poorly fitted or top-dose-only effect, or another doubt; inactive means no such curve, though single readings can be large; an effect the other way counts as inactive or inconclusive.

SMILES	TDP1 cell CPT	HT1080 IDH1KD tx	KB-V1 cytotox	KB-3-1 cytotox	DT40 TDP1 no CPT	HT1080NT lethal
CCCCCCSc1ccc(-c2nc3ccc(Cl)cn3c2NCCCC)cc1OC	?	.	.	.	?	.
CCC(C)NC(=O)C(NS(=O)(=O)c1cccc2nsnc12)c1ccccc1 (stereo not given)	.	.	.	.	.	.
O=C(CNC(=O)c1ccc(Cl)cc1Cl)OCCOc1ccccc1F	.	.	.	.	.	.
Cc1ccc(NC(NC(=O)c2cccnc2)C(Cl)(Cl)Cl)cc1 (stereo not given)	?	.	.	.	?	.
CCn1c(SCc2ccc(F)cc2Cl)nc(=O)c2c(C(=O)OC)cc(C3CC3)nc21	16µM	/	.	.	18µM	/
COc1ccc(Cl)cc1NC(=O)CSc1nc(-c2ccco2)cc(C(F)(F)F)n1	18µM	/	/	/	16µM	/
Cc1ccc(/C(N)=N/OC(=O)N2c3ccccc3Sc3ccccc32)cc1	?	.	?	.	20.6µM	.
O=C(c1ccc(Cn2cc(Br)cn2)cc1)N1CCN(c2ccccc2)CC1	14.6µM	?	.	.	16.4µM	?
COCCNC(=O)C(=O)NCC(c1cccnc1)N1CCN(c2ccccc2)CC1 (stereo not given)	.	/	.	.	.	/
O=S(=O)(c1ccc(C(F)(F)F)cc1)N1CCN(CCOc2ccccc2)CC1	.	.	.	.	.	.
CCOC(=O)c1c(C)nc2sc(C(=O)Nc3ccccc3)c(N)c2c1-c1ccc(OC)cc1	?	?	?	.	14.6µM	?
O=C(/C=C/c1ccccc1)Nc1ccc(Br)cn1	2.3µM	5.2µM	.	5.2µM	2.3µM	6.5µM
COc1ccc(-c2ccc(CN3C(C)C(=O)N(Cc4cn(CC5CCCCC5)nn4)CCS3(=O)=O)cc2)cc1 (stereo not given)	15µM	?	?	?	10µM	.
Cc1cccc(C=NOCCc2ccccc2)n1	.	.	/	/	.	.
Nc1ncnc(Nc2ccccn2)c1[N+](=O)[O-]	.	.	.	.	23µM	.
Cc1nnc(NC(=O)C2CC(=O)N(c3ccc4c(c3)OCCO4)C2)s1 (stereo not given)	.	.	?	.	.	.
CCSc1nnc(SCC(=O)c2c(N)n(C)c(=O)n(C)c2=O)s1	?	.	.	.	23µM	.
NC1=NC(=O)/C(=C\c2ccc(-c3ccc(Cl)cc3)o2)S1	?	.	?	.	18µM	.
CN(C(=O)c1cc2c(=O)n3ccccc3nc2n1C)c1ccccc1	12µM	/	/	/	?	/
CCOC(=O)N1CCN(C(=O)c2cc(-c3ccncc3)nc3ccccc23)CC1	5.8µM	?	?	?	5.8µM	?
N=c1c2c(n(Cc3ccc(F)cc3)c3c1CCC3)CCCC2	0.82µM	?	.	?	1µM	?
O=C(CS(=O)(=O)c1ccc2ccccc2c1)N1CCCCCC1	?	.	.	.	.	.
CC(=O)Nc1cc(-c2ccc(C(=O)N3CCOCC3)cc2)cn2c(-c3ccc(F)cc3)cnc12	?	.	.	.	8.2µM	.
O=C(c1nc2ccc(Cl)cn2c1CN1CCC[C@H]1CO)N1CCc2ccccc2C1	.	.	?	.	?	.
Cc1ccc2nc(COc3cccc(NC(=O)COc4ccccc4F)c3)cc(=O)n2c1	.	/	.	.	.	/
SMILES	TDP1 cell CPT	HT1080 IDH1KD tx	KB-V1 cytotox	KB-3-1 cytotox	DT40 TDP1 no CPT	HT1080NT lethal
CN(C)c1ccc(C(C(=O)NC2CCCC2)N(C(=O)c2csnn2)C2CC2)cc1 (stereo not given)	.	.	?	.	.	.
COc1cccc(C2=CC(c3cc(OC)ccc3OC)n3nnnc3N2)c1 (stereo not given)	7.3µM	?	16µM	6.5µM	6.5µM	?
CC(=O)Nc1cccc(C(=O)OCc2csc(CC(=O)Nc3ccccc3C)n2)c1	.	.	21µM	.	.	.
CC(C)(C)OC(=O)NCCCCCc1nnc(SCc2c(F)cccc2Cl)o1	.	.	.	.	21µM	.
CN(Cc1ccccc1)C(=O)c1ccc(NC(=O)Cc2ccc(NC(=O)C3CCN(C(=O)C4CCCCC4)CC3)cc2)cc1	23µM	?	.	.	16µM	.
COCCn1c(-c2cc(OC)c(OC)c(OC)c2)nc2oc3cc(OC)ccc3c(=O)c2c1=O	?	.	.	.	?	.
COc1ccc2[nH]c3c(=O)n(CCCCC(=O)N4CCCC4)c(=S)[nH]c3c2c1	?	.	.	.	.	.
O=S(=O)(c1cccc(-c2csc(N/N=C/c3ccco3)n2)c1)N1CCOCC1	16.4µM	?	.	.	13µM	.
CC1(C(=O)N2Cc3ccccc3C2)CCN1C(=O)C1(c2ccc(Cl)cc2)CC1 (stereo not given)	16µM	.	.	.	?	.
COc1cc(O)c(C(C)=O)c(CC(=O)O)c1	.	.	.	.	.	.
Cc1ccc(NC(=O)C2CCN(S(=O)(=O)c3ccc4[nH]c5c(c4c3)CCCCC5)CC2)cc1	13µM	/	.	.	15µM	/
C#CCNC(=O)C1=C[C@@H](c2csc3ccccc23)C[C@@H](OCc2ccc(CO)cc2)O1	16µM	.	.	.	?	.
CCCCNC(=O)C1CC(c2cccc([N+](=O)[O-])c2)=NO1 (stereo not given)	.	.	.	.	.	.
COC(=O)c1c(NC(=O)CCC(=O)O)sc(Cc2ccccc2)c1C	.	.	.	.	.	.
O=C(NCc1cccnc1)C(=O)NCC(c1cccnc1)N1CCN(c2ccc(F)cc2)CC1 (stereo not given)	20.6µM	/	.	.	18.4µM	/
Cc1cc(NC(=O)CSc2nc(-c3ccco3)cc(C(F)(F)F)n2)n(-c2ccccc2)n1	4.1µM	?	4.1µM	5.8µM	4.1µM	?
Cc1csc(Sc2nc3c(c(=O)[nH]c(=O)n3C)n2Cc2ccccc2Cl)n1	?	.	?	.	?	.
Cc1cc(C)cc(NC(=O)c2cn3c4c(ccc(Cl)c4c2=O)OC(C)C3)c1 (stereo not given)	.	/	.	.	.	/
Cc1ccc(C(=O)OC(C(=O)Nc2ccc(Cl)cc2C(F)(F)F)c2ccccc2)cc1 (stereo not given)	?	?	.	.	23µM	?
